Test results reported in publication PMC8222333, “AsCas12a ultra nuclease facilitates the rapid generation of therapeutic cell medicines”.
Positions count from the first letter of the chain named.

B1: GAGC (dsDNA)
DNA 1: GCTATCTAGTGCTCAGTACGCACTGGAGCAGGAAACTTCTGGCAGGACCAGGTCATGAGATCGGAAGAGCACACGTCTGAACTCCAGTCA
DNA 2: TGACTGGAGTTCAGACGTGTGCTCTTCCGATCTCATGACCTGGTCCTGCCAGAAGTTTCCTGCTCCAGTGCGTACTGAGCACTAGATAGC
RNA: AAUUUCUACUCUUGUAGAUAGGAAACUUCUGGCAGGACC
B2: GGCA (dsDNA)
DNA 1: B1 DNA 1 with A27G, G28C, C29A
DNA 2: B1 DNA 2 with G62T, C63G, T64C
RNA: B1 RNA
B3: GGAG (dsDNA)
DNA 1: B1 DNA 1 with A27G, G28A, C29G
DNA 2: B1 DNA 2 with G62C, C63T, T64C
RNA: B1 RNA
B4: GAGG (dsDNA)
DNA 1: B1 DNA 1 with C29G
DNA 2: B1 DNA 2 with G62C
RNA: B1 RNA
B5: GGCC (dsDNA)
DNA 1: B1 DNA 1 with A27G, G28C
DNA 2: B1 DNA 2 with C63G, T64C
RNA: B1 RNA
B6: GAGT (dsDNA)
DNA 1: B1 DNA 1 with C29T
DNA 2: B1 DNA 2 with G62A
RNA: B1 RNA
B7: GCCC (dsDNA)
DNA 1: B1 DNA 1 with A27C, G28C
DNA 2: B1 DNA 2 with C63G, T64G
RNA: B1 RNA
B8: GGAC (dsDNA)
DNA 1: B1 DNA 1 with A27G, G28A
DNA 2: B1 DNA 2 with C63T, T64C
RNA: B1 RNA
B9: GGAT (dsDNA)
DNA 1: B1 DNA 1 with A27G, G28A, C29T
DNA 2: B1 DNA 2 with G62A, C63T, T64C
RNA: B1 RNA
B10: GCAC (dsDNA)
DNA 1: B1 DNA 1 with A27C, G28A
DNA 2: B1 DNA 2 with C63T, T64G
RNA: B1 RNA
B11: GCCG (dsDNA)
DNA 1: B1 DNA 1 with A27C, G28C, C29G
DNA 2: B1 DNA 2 with G62C, C63G, T64G
RNA: B1 RNA
B12: GCAT (dsDNA)
DNA 1: B1 DNA 1 with A27C, G28A, C29T
DNA 2: B1 DNA 2 with G62A, C63T, T64G
RNA: B1 RNA
B13: GCAA (dsDNA)
DNA 1: B1 DNA 1 with A27C, G28A, C29A
DNA 2: B1 DNA 2 with G62T, C63T, T64G
RNA: B1 RNA
B14: GCCT (dsDNA)
DNA 1: B1 DNA 1 with A27C, G28C, C29T
DNA 2: B1 DNA 2 with G62A, C63G, T64G
RNA: B1 RNA
B15: GCGT (dsDNA)
DNA 1: B1 DNA 1 with A27C, C29T
DNA 2: B1 DNA 2 with G62A, T64G
RNA: B1 RNA
B16: GGAA (dsDNA)
DNA 1: B1 DNA 1 with A27G, G28A, C29A
DNA 2: B1 DNA 2 with G62T, C63T, T64C
RNA: B1 RNA
B17: GCAG (dsDNA)
DNA 1: B1 DNA 1 with A27C, G28A, C29G
DNA 2: B1 DNA 2 with G62C, C63T, T64G
RNA: B1 RNA

Legend:
Assay in all cases: Spec-seq (native PAGE EMSA with sequencing of bound and unbound); 25 mM Tris-HCl pH 7.4, 150 mM KCl, 5 mM MgCl2, 10% glycerol, 1 mM DTT, 40 ng/uL salmon sperm DNA; 400 nM Cas12a, 480 nM crRNA, 50 nM library, 37 C 1 h; native PAGE at room temperature; high values mean tight binding
Settings in all cases: protein: recombinant
[1] = molecular target: dAsCas12a S542R (Acidaminococcus sp., UniProt U2UMQ6 1-1307, S542R;D908A;E993A;D1235A)
[2] = molecular target: d-enCas12a (Acidaminococcus sp., UniProt U2UMQ6 1-1307, E174R;S542R;K548R;D908A;E993A;D1235A)
[3] = molecular target: d-enCas12a-Ultra (Acidaminococcus sp., UniProt U2UMQ6 1-1307, E174R;S542R;K548R;M537R;F870L;D908A;E993A;D1235A)
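Further: relative affinity from the bound to unbound sequence frequency ratio in Spec-seq.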

Row | Binder | binding signal [1] [lnKA] | binding signal [2] [lnKA] | binding signal [3] [lnKA]
1 | B1 | -8.89 | -5.66 | -3.45
2 | B2 | -8.26 | -4.74 | -1.64
3 | B3 | -8.39 | -5.85 | -3.43
4 | B4 | -8.75 | -5.9 | -3.51
5 | B5 | -8.47 | -3.7 | -0.996
6 | B6 | -8.58 | -5.78 | -3.48
7 | B7 | -5 | -2.96 | -0.56
8 | B8 | -8.47 | -5.75 | -3.35
9 | B9 | -8.54 | -5.99 | -3.45
10 | B10 | -8.62 | -5.82 | -3.32
11 | B11 | -6.59 | -5.48 | -1.86
12 | B12 | -8.69 | -5.86 | -3.45
13 | B13 | -8.78 | -5.83 | -3.42
14 | B14 | -7.86 | -5.97 | -2.67
15 | B15 | -8.52 | -5.91 | -3.51
16 | B16 | -8.88 | -5.71 | -3.48
17 | B17 | -8.35 | -6.02 | -3.32
